Laboratory results from PubChem BioAssay AID1159580 (chemical genetic matrix, 2015).
About 2,000 (36%) of roughly 5,500 compounds were called active. Inconclusive results (about 18%) are left out. Rule as the data show it: active = normalized growth mostly below about 0.91 (no sharp cut-off); inconclusive = no clear call, values can overlap the other calls; inactive = mostly above about 0.92. The list shows a part of the results.

Assay: chemical genetic growth profiling, strain panel (AID 1159580);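 also: tested at 20 µM; growth read once vehicle control cultures reached saturation at 30 °C; 1 = growth at the plate median or of vehicle wells; lower values mean less growth of the strain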
Conditions: S. cerevisiae deletion strains, growth OD

Measured: normalized growth

COc1cc(OC)c2c(c1)OC(c1ccc(OC)c(OC)c1)C(O)C2 (centres undefined)
inactive: locus YBR021W, strain FUR4, hits give low values 1.04 | locus YBR229C, strain ROT2, hits give low values 1.01 | locus YCL029C, strain bik1, hits give low values 1.03 | locus YDL035C, strain GPR1, hits give low values 1.08 | locus YDL074C, strain BRE1, hits give low values 1.11 | locus YDL101C, strain DUN1, hits give low values 1.02 | locus YDL185W, strain tfp1, hits give low values 1.03 | locus YDL192W, strain arf1, hits give low values 1.02 | locus YDR101C, strain arx1, hits give low values 0.991 | locus YDR162C, strain NBP2, hits give low values 1.04 | locus YDR318W, strain mcm21, hits give low values 1.03 | locus YDR388W, hits give low values 1 | locus YDR502C, strain sam2, hits give low values 1.03 | locus YER110C, hits give low values 1.01 | locus YER155C, strain BEM2, hits give low values 0.999 | locus YER167W, strain BCK2, hits give low values 1 | locus YGL078C, strain dbp3, hits give low values 1.03 | locus YGL086W, strain mad1, hits give low values 1.02 | locus YGL248W, strain PDE1, hits give low values 1.06 | locus YGR078C, strain PAC10, hits give low values 1.04 | locus YGR135W, strain pre9, hits give low values 1.05 | locus YGR252W, strain gcn5, hits give low values 1.05 | locus YHR030C, strain SLT2, hits give low values 1.02 | locus YHR079C, strain IRE1 (second series), hits give low values 1.02 | locus YHR094C, strain hxt1, hits give low values 1.01 | locus YHR129C, strain ARP1, hits give low values 1.02 | locus YHR200W, strain rpn10, hits give low values 1.04 | locus YIL066C, strain RNR3, hits give low values 1.02 | locus YIL073C, strain SPO22, hits give low values 1.16 | locus YIL125W, strain kgd1, hits give low values 1.02 | locus YIR030C, strain dcg1, hits give low values 1.02 | locus YJL095W, strain BCK1, hits give low values 1.07 | locus YJL134W, strain LCB3, hits give low values 1.01 | locus YJL168C, strain set2, hits give low values 1.01 | locus YJL187C, strain SWE1 (second series), hits give low values 1.05 | locus YJR043C, strain POL32, hits give low values 1.06 | locus YKL009W, strain mrt4, hits give low values 1.04 | locus YKL068W, hits give low values 0.998 | locus YKL085W, strain MDH1 (second series), hits give low values 1.01 | locus YKL085W, strain MDH1, hits give low values 1.01 | locus YKR001C, strain vps1, hits give low values 1.03 | locus YLR039C, strain RIC1, hits give low values 1.17 | locus YLR058C, strain SHM2, hits give low values 1.03 | locus YLR102C, strain apc9, hits give low values 1.01 | locus YLR268W, strain sec22, hits give low values 1.01 | locus YLR371W, strain rom2, hits give low values 1.05 | locus YLR418C, strain cdc73, hits give low values 1.04 | locus YML016C, strain PPZ1, hits give low values 1.01 | locus YML032C, strain rad52, hits give low values 1.02 | locus YML124C, strain tub3, hits give low values 1 | locus YMR078C, strain ctf18, hits give low values 1.02 | locus YMR223W, strain ubp8, hits give low values 1.02 | locus YMR307W, strain GAS1, hits give low values 1.22 | locus YNL067W, strain RPL9B, hits give low values 1.01 | locus YNL233W, strain BNI4, hits give low values 1.05 | locus YNL250W, strain rad50, hits give low values 1.05 | locus YNL271C, strain bni1, hits give low values 1.01 | locus YNL298W, strain CLA4, hits give low values 1.03 | locus YNL307C, strain MCK1, hits give low values 1.01 | locus YNR052C, strain pop2, hits give low values 1.05 | locus YOL012C, strain htz1 1.04 | locus YOL147C, strain pex11, hits give low values 1.03 | locus YOR061W, strain CKA2, hits give low values 1.01 | locus YOR069W, strain VPS5, hits give low values 1.02 | locus YOR136W, strain idh2, hits give low values 1.02 | locus YOR144C, strain elg1, hits give low values 1.01 | locus YOR184W, strain ser1, hits give low values 1.02 | locus YOR316C, strain cot1, hits give low values 1.03 | locus YPL241C, strain CIN2, hits give low values 1.02 | locus YPR119W, strain clb2, hits give low values 1.01 | locus YPR141C, strain kar3, hits give low values 1.02 | locus YPR163C, strain tif3, hits give low values 1.02 | locus YPR167C, strain met16, hits give low values 1.04 | strain wtn01, hits give low values 1.03
